The supplement of paper PMC6555819

Experiments:
Assay in all cases: PBM binding z-score (relative to random genomic background probes); higher = stronger binding; sequences stand for … in GC…GCGATTGACAGCGTAGAATGAAGG
[1] = system: RARb homodimer (NR concentration 270 nM)
How it was run: (§1)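 Random background probes are the reference for binding z-scores. These scores derive from regression-normalized fluorescence on custom Agilent 4×180K protein-binding microarrays incubated 1 h with ligand-free nuclear receptor dimers. Binding was detected with antibodies against each partner (one per run).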

[2] = system: RARg:RXRa (NR concentration 270 nM, RXRa partner concentration 90 nM)
How it was run: as §1

[3] = system: RARg homodimer (NR concentration 270 nM)
How it was run: as §1

[4] = system: RXRa DBDmut IVT, anti-RXR (DBD mutation: RXRa K156A/R161A, NR concentration 90 nM)
How it was run: as §1

[5] = system: RXRa homodimer (NR concentration 180 nM)
How it was run: as §1

[6] = system: THRa:RXRa (NR concentration 90 nM, RXRa partner concentration 90 nM)
How it was run: as §1

[7] = system: THRa homodimer (NR concentration 90 nM)
How it was run: as §1

[8] = system: VDR homodimer (NR concentration 270 nM)
How it was run: as §1

TAGCCTAGGACAGATCGGGCCAGTATACGCTATA
PBM binding z-score [1]: -0.402 | PBM binding z-score [2]: -0.336 | PBM binding z-score [3]: 0.0371 | PBM binding z-score [4]: -1.01 | PBM binding z-score [5]: -0.257 | PBM binding z-score [6]: 0.511 | PBM binding z-score [7]: -0.623 | PBM binding z-score [8]: -0.922

CGTCAAAGTTCAACTATGGTAACGTAAAGCACGC
PBM binding z-score [1]: 4.39 | PBM binding z-score [2]: 5.88 | PBM binding z-score [3]: 6.65 | PBM binding z-score [4]: 4.74 | PBM binding z-score [5]: 4.82 | PBM binding z-score [6]: 3.57 | PBM binding z-score [7]: 0.175 | PBM binding z-score [8]: 4.04

GCTGCTATGTCAGGTTGGTCAGCTAACGGGTACG
PBM binding z-score [1]: 0.477 | PBM binding z-score [2]: -0.153 | PBM binding z-score [3]: 0.0688 | PBM binding z-score [4]: 0.041 | PBM binding z-score [5]: -0.315 | PBM binding z-score [6]: -0.187 | PBM binding z-score [7]: -0.332 | PBM binding z-score [8]: -0.186

ATCTCTCGGTAAAGTTCAGTGAAAGATCGATAGA
PBM binding z-score [1]: 2.62 | PBM binding z-score [2]: 2.19 | PBM binding z-score [3]: 2.56 | PBM binding z-score [4]: 1.17 | PBM binding z-score [5]: 1.06 | PBM binding z-score [6]: 0.717 | PBM binding z-score [7]: 0.426 | PBM binding z-score [8]: 2.27

CGTCCAAGGTCATAGGAGGTCCGTGAAGACAGAT
PBM binding z-score [1]: 3.8 | PBM binding z-score [2]: 5.84 | PBM binding z-score [3]: 5.85 | PBM binding z-score [4]: 3.86 | PBM binding z-score [5]: 6.02 | PBM binding z-score [6]: 4.51 | PBM binding z-score [7]: 2.24 | PBM binding z-score [8]: 3.33

ACAGACAGGTCATGAAGGTAACTCAGGCTATCAT
PBM binding z-score [1]: 3.05 | PBM binding z-score [2]: 4.63 | PBM binding z-score [3]: 4.19 | PBM binding z-score [4]: 1.69 | PBM binding z-score [5]: 4.56 | PBM binding z-score [6]: 3.12 | PBM binding z-score [7]: 0.575 | PBM binding z-score [8]: 1.23

CCGACTGTGGCAAAGGTTACCATACTCAGTACGA
PBM binding z-score [1]: 2 | PBM binding z-score [2]: 2.04 | PBM binding z-score [3]: 1.17 | PBM binding z-score [4]: 0.804 | PBM binding z-score [5]: 2.6 | PBM binding z-score [6]: 1.4 | PBM binding z-score [7]: 0.0506 | PBM binding z-score [8]: 0.185
